Results from PubChem BioAssay (NCATS).
Inconclusive results are not listed. Active and inactive are the calls of the source. Calls come from the whole dose curve; as a rule, active = well fitted inhibition curve with a large enough effect; inconclusive = small, poorly fitted or top-dose-only effect; inactive = flat fitted curve, though single readings scatter.

Experiments:
HEK293 = test: Cytotoxic Profiling of Annotated Libraries Using Quantitative High-Throughput Screening (AID 1296008); settings: Five cell lines viability, CellTiter-Glo ATP luminescence, 48-72 h; max response: stronger effect = lower value; note: potency is the fitted concentration of half-maximal effect; for max response: % is set by controls: 0 for no effect and ±100 for the full control effect
Method in brief: (§1)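 Cells exposed to compounds for 48 or 72 hr at 37 degrees Celsius. Viability read as ATP-coupled luminescence with CellTiter-Glo after 10 min at room temperature.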

KB-3-1 = test: as above; settings: Five cell lines viability, CellTiter-Glo ATP luminescence, 48-72 h; max response: stronger effect = lower value
Method in brief: as §1

NIH3T3 = test: as above; settings: Five cell lines viability, CellTiter-Glo ATP luminescence, 48-72 h; max response: stronger effect = lower value
Method in brief: as §1

HEK293T = test: qHTS assay to identify novel small-molecules to repurpose for Merkel cell carcinoma treatment (AID 1296009); settings: MCC and control cell lines, CellTiter-Glo viability, 72 h; at 44.8 µM (top of the series) unless noted
Method in brief: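 Dose-response viability screen; 72 hr exposure at 37 degree celsius; CellTiter-Glo added, 10 min room temperature, luminescence read; RLUs scaled between no-cell and DMSO wells.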
Note: nearly all actives have a fitted effect of over 60% in size.

C[C@@H]1C(=O)O[C@H]2[C@@H](O)C34[C@H]5C[C@@H](C(C)(C)C)C36[C@@H](OC(=O)[C@@H]6O)O[C@@]4(C(=O)O5)[C@@]12O (some centres not stated)
inactive: max response (HEK293) -1.43% | max response (KB-3-1) -6.44% | max response (NIH3T3) -0.498%

CC1OC2OC(=O)C3(C)CC4=C(CO)C5=C(CC(=O)C4(C)C(C1=O)C23)C(C)(C)OC(=O)C5 (configuration not stated)
inactive: max response (HEK293) -12.2% | max response (KB-3-1) 2.12% | max response (NIH3T3) -2.31%

NC(=O)Nc1cc(-c2cccc(F)c2)sc1C(=O)NC1CCCNC1 (configuration not stated)
inactive: max response (HEK293) -108%
active: Potency (KB-3-1) 0.58 µM | Potency (NIH3T3) 0.517 µM

CC1=C(C(=O)O)/C(=C\CO[C@@H]2O[C@H](CO)[C@@H](O)[C@H](O)[C@H]2O)C(OC(=O)/C=C\c2ccc(O)cc2)C1 (some centres not stated)
inactive: outcome (HEK293) | outcome (KB-3-1) | max response (NIH3T3) -21.6% | outcome (HEK293T) inactive [at 17.4 µM]

COc1ccc(CN2C(=O)C(=O)c3cc(S(=O)(=O)N4CCC[C@H]4COc4cccnc4)ccc32)cc1
inactive: outcome (HEK293) | outcome (KB-3-1) | outcome (NIH3T3) | outcome (HEK293T)

COC(=O)CC1CC(c2ccc(O)cc2)=NO1 (configuration not stated)
inactive: max response (HEK293) 0.726% | max response (KB-3-1) -14.5% | max response (NIH3T3) -0.902%

CC1CCC2(C(=O)O)CCC3(C)C(=CCC4C5(C)CCC(OC(=O)/C=C/c6ccccc6)C(C)(C)C5CCC43C)C2C1C (configuration not stated)
inactive: max response (HEK293) -4.63% | max response (KB-3-1) 3.54% | max response (NIH3T3) -3.46%

CCc1c(C)nc2c(-c3cnn(-c4cc(CO)ccn4)c3)c[nH]n2c1=O
inactive: outcome (HEK293) | max response (KB-3-1) -1.88% | max response (NIH3T3) -6.61% | outcome (HEK293T)

CC1CC(O)C2(OC1=O)OC1C(O)C3C4CCC5CC(OC6OC(CO)C(O)C(O)C6OC6OC(C)C(O)C(O)C6O)CCC5(C)C4CCC3(C)C1C2C (configuration not stated)
inactive: outcome (HEK293) | outcome (KB-3-1) | outcome (NIH3T3) | outcome (HEK293T) inactive [at 17.4 µM]

Cc1cccc2c1NC(=O)C2(c1ccc(O)cc1)c1ccc(O)cc1
inactive: max response (HEK293) -20.9% | max response (KB-3-1) -4.45% | max response (NIH3T3) -15.5%

CC1CC2OC3(OC2C(C)(C)O)C1C1(C)CCC24CC25CCC(O[C@@H]2OC[C@@H](O)[C@H](O)[C@H]2O)C(C)(C)C5CC=C4C1(C)C3O (some centres not stated)
inactive: outcome (HEK293) | max response (KB-3-1) 5.34% | max response (NIH3T3) 0.0478% | outcome (HEK293T) inactive [at 17.4 µM]

O=C(O)CC(=O)OC[C@H]1O[C@@H](Oc2ccc3c(c2)OC[C@H]2c4cc5c(cc4O[C@@H]32)OCO5)[C@H](O)[C@@H](O)[C@@H]1O
inactive: outcome (HEK293) | max response (KB-3-1) -2.44% | max response (NIH3T3) -8.59% | outcome (HEK293T) inactive [at 17.4 µM]

COC(=O)C12CCC(C)C(C)C1C1=CCC3C4(C)CCC(OC(C)=O)C(C)(C)C4CCC3(C)C1(C)CC2 (configuration not stated)
inactive: max response (HEK293) 0.571% | max response (KB-3-1) 5.8% | outcome (NIH3T3)

CC1C=CC2CCCCC2C1CCC1CC(O)CC(=O)O1 (configuration not stated)
inactive: outcome (HEK293) | max response (KB-3-1) 3.85% | max response (NIH3T3) -16% | outcome (HEK293T)

C=C1CCC2C(C)(COC(C)=O)CCCC2(C)C1CCC(C)CC(=O)O (configuration not stated)
inactive: outcome (HEK293) | max response (KB-3-1) 8.96% | outcome (NIH3T3) | outcome (HEK293T)

CC1CCC2(OC1)OC1CC3C4CCC5C[C@@H](O[C@@H]6O[C@H](CO[C@@H]7OC[C@@H](O)[C@H](O)[C@H]7O)[C@H](O)[C@H](O)[C@H]6O)CC[C@]5(C)C4CC[C@]3(C)C1C2C (some centres not stated)
inactive: outcome (HEK293) | max response (KB-3-1) 9.78% | outcome (NIH3T3) | outcome (HEK293T) inactive [at 17.4 µM]

C=C(C)C1CCC2(C(=O)O[C@@H]3O[C@H](CO[C@@H]4O[C@H](CO)[C@@H](O)[C@H](O)[C@H]4O)[C@@H](O)[C@H](O[C@@H]4O[C@@H](C)[C@H](O)[C@@H](O)[C@H]4O)[C@H]3O)CCC3(C(=O)O)C(CCC4C5(C)CCC(O)C(C)(C)C5CCC43C)C12 (some centres not stated)
inactive: outcome (HEK293) | outcome (KB-3-1) | outcome (NIH3T3) | outcome (HEK293T) inactive [at 9.27 µM]

CC/C=C\CCO[C@@H]1O[C@H](CO[C@@H]2OC[C@H](O)[C@H](O)[C@H]2O)[C@@H](O)[C@H](O)[C@H]1O
inactive: outcome (HEK293) | outcome (KB-3-1) | max response (NIH3T3) -20.8% | outcome (HEK293T)

CC(NC(=O)C(O)C(C)C)C(=O)NC1C(=O)N(C)CCc2ccccc21 (configuration not stated)
inactive: outcome (HEK293) | outcome (KB-3-1) | outcome (NIH3T3) | outcome (HEK293T)

Cn1cc(S(=O)(=O)c2ccc(Cl)cc2)c2cccc(N3CCNCC3)c21
active: Potency (HEK293) 6.51 µM | Potency (KB-3-1) 20.6 µM | Potency (NIH3T3) 18.4 µM

C[C@@]1(O)[C@H](O)[C@@H](CO)O[C@H]1n1ccc(N)nc1=O
inactive: outcome (HEK293) | outcome (KB-3-1) | outcome (HEK293T)

CC1(C)CC[C@]2(C(=O)O)CC[C@]3(C)C(=CCC4[C@@]5(C)C[C@@H](O)[C@H](O)C(C)(C)C5CC[C@]43C)C2C1 (some centres not stated)
inactive: outcome (HEK293) | outcome (KB-3-1) | max response (NIH3T3) 4.86% | outcome (HEK293T) inactive [at 17.4 µM]

CC1(C)C[C@H](O)C[C@@]2(C)OC(=O)C=C12
inactive: outcome (HEK293) | outcome (KB-3-1) | max response (NIH3T3) 2.91% | outcome (HEK293T) inactive [at 92 µM]

OC1CCC(Nc2ncc3nc(Nc4c(F)cc(F)cc4F)n([C@H]4CCOC4)c3n2)CC1 (some centres not stated)
inactive: outcome (HEK293) | outcome (KB-3-1) | max response (NIH3T3) 3.11% | outcome (HEK293T)
